Only a selection was taken, and hits are over-represented in it overall.
Pf Dd2 growth = Plasmodium falciparum Dd2 growth inhibition; P. falciparum Dd2 growth, SYBR Green, 72 h; AID 1347417; 4.3% of 120,000 active; Potency, µM (series often up to 28.9 µM), usual class: inhibitors; active = well fitted inhibition curve with a large enough effect; note: nearly all actives have a fitted effect of over 65% in size
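Readout: SYBR Green fluorescence, 485 nm excitation, 535 nm emission, after ~16 h lysis at 37C. Before that, Dd2-infected red cells (2.5% hematocrit) grew 72 h with compound, 29 uM top final concentration.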
Numbers stand for hits; – = inactive; [ ] = dose if it differs, or a comment.

SMILES	Pf Dd2 growth
CCn1cc2nc(SCc3ccc(F)cc3)n(Cc3ccc(Cl)cc3)c(=O)c2n1	–
COc1c(Cl)cc(Cl)cc1/C=C(\C#N)c1nc2ccccc2[nH]1	5.6µM
Cc1ccc(C)c(S(=O)(=O)c2nnn3c2nc(N2CCCCC2)c2ccccc23)c1	12.6µM
Cc1c(C(=O)OC2CCCC2)[nH]c2c1C(=O)CC(c1ccc(C(C)(C)C)cc1)C2 (stereo unspecified)	–
COc1ccc(C2(C(=O)N3CCCC(CN4CCCC4)CC3)CC2)cc1 (stereo unspecified)	3.2µM
Cc1cc(N2CCC(N3CCCC(C(=O)NCCc4ccccc4)C3)CC2)ncn1 (stereo unspecified)	–
CCCCNC(=O)c1ccc2c(c1)N(CC)C(=O)c1ccccc1S2	–
COc1ccc(-n2nc(C3CCN(Cc4ccc(C#N)cc4)CC3)[nH]c2=O)cc1	–
O=C(Cn1ccn2nc(-c3ccc(F)cc3)c(CO)c2c1=O)NCCCc1ccccc1	–
O=C1NCCCCCCN(C(=O)c2cnccn2)[C@H]2C[C@H](C(=O)N3CCc4ccccc4C3)C[C@@H]12	–
O=c1c2nc(-c3ccc(O)c(F)c3)ccc2ncn1-c1ccccc1	13µM
O=C(NCCc1ccccc1)N1CCC(c2noc(-c3ccccc3)n2)C1 (stereo unspecified)	–[5.79 µM]
COc1ccc2cc(C3CN(c4ncnc(C)c4C)CCO3)ccc2c1 (stereo unspecified)	–
COc1cccc(-c2nc(N3CCCCC3)ncc2C(=O)O)c1	–
CCCc1nc(C(=O)NCc2ccc(-n3ccnc3C)cc2)cs1	–
Cc1nn2c(c1-c1ccccc1Oc1ccccc1)N(Cc1ccccc1O)CCC2	0.56µM
COc1cccc(-c2nn(C)c3sc(C(=O)NCc4cc(OC)ccc4OC)cc23)c1	–
COc1ccc(C(=O)N2CCC(C(=O)N3CCCCCCNC(=O)CC3)CC2)cc1F	–
O=C(COc1cccc(-c2nnc3n2CCCC3)c1)NCc1ccccc1	–
CC(C)(C)OC(=O)N1CCC(c2c(C(=O)N3CCN(c4ccccn4)CC3)cnn2-c2ccccc2)CC1	–
CC1CCCCN1Cc1c(O)ccc2c(=O)c(-c3ccc(Cl)cc3)c(C(F)(F)F)oc12 (stereo unspecified)	10µM
CCS(=O)(=O)Nc1ccc(C)n(CC(=O)N2CCN(CC(C)C)CC2)c1=O	–
CC1=C[C@@H](CO)[C@H](C(C)C)C[C@H]1Cc1nnc(-c2ccncc2)o1	–
Cc1ccccc1CNC(=O)c1ccc(-n2c(C)cc3c2CCCC3)cc1	10µM
CCOc1ccc(CC(=O)NCCc2sc3nc(-c4ccc(OC)cc4)nn3c2C)cc1	–
SMILES	Pf Dd2 growth
Cc1ccc([S+](=O)([O-])N(C)Cc2ccc(-c3ccccc3)cc2)cc1	–
CCc1cccc(C)c1NC(=O)Cn1nc2n(c1=O)CCCCC2	–
COc1ccc(-c2ccc3ncc(Nc4cccc(F)c4)n3n2)cn1	–
CN1[C@@H](CCC(=O)NCc2ccc(F)cc2)CNC(=O)[C@@H]2[C@H]1CCN2Cc1cccs1	–
C#CCO[C@@H]1CCN(S(=O)(=O)c2cccs2)[C@H](C(=O)N[C@H](C)C(N)=O)C1	–
COc1ccc(CCNC(=O)c2ccc3c(c2)nc2n3CCC(C)C2)cc1OC (stereo unspecified)	–
CCOC(=O)c1ccc(N2C(=O)c3n[nH]c(-c4cccs4)c3C2c2ccc(OC)cc2OC)cc1 (stereo unspecified)	11µM
O=C1CCC2(CCN(C(=O)C3CCOCC3)CC2)CN1CCc1ccncc1	–
CCOc1ccccc1CNC(=O)CSc1nnc(C)c2c(C)n(-c3ccccc3)nc12	–
COCC(=O)Nc1cc(C(=O)N2CCc3cc(OC)c(OC)cc3C2)c2c(c1)nc(C1CCC1)n2C	–
COc1ccc(-n2nc(C)c(CCC(=O)N3CCOCC3)c2Oc2ccccc2F)cc1	–
CCC(=O)NCCC1CCN(C(=O)Nc2ccc(C)cc2)CC1	–
COc1ccc2[nH]c3c(c2c1)CCNC31CCN(C(=O)COc2ccc(F)cc2)CC1	–
Cc1c(CC(=O)NC2CCOCC2)c2c(n1CCc1ccccc1)CCCC2=O	10µM
CCS(=O)(=O)Nc1ccc(C(=O)N[C@H]2C[C@@H](C(=O)OC)N(C)C2)cc1	–
CS(=O)(=O)N1CCC(C2CCN(C(=O)NCCc3ccccc3)C2)CC1 (stereo unspecified)	–
Cc1cc(NC(=O)N2CCC(Oc3ncccc3C(=O)N(C)C)C2)ccc1Br (stereo unspecified)	–
CN(C)C(C(=O)N1CCN(c2ncccc2C#N)CC1)c1cccc(F)c1 (stereo unspecified)	–
O=C(NC1CC1)C1COC2(CCN(C(=O)Cc3cccs3)CC2)N1C(=O)c1ccc(F)cc1 (stereo unspecified)	–
COc1ccc(OCC(=O)N2CCN(C(=O)c3cccc(OC)c3OC)CC2)cc1	–
COc1ccccc1NC(=O)C1=C(C)Nc2nnnn2C1c1ccc(C(F)(F)F)cc1 (stereo unspecified)	–
CCOC(=O)C[C@@H]1C[C@@H](C(C)C)[C@H](CNC(=O)c2cccnc2)C=C1C	–
O=C(Nc1cccc(C(F)(F)F)c1)N1CCC(n2cnnc2C2CC2)C1 (stereo unspecified)	–
O=C1CCN(Cc2ccccc2OCC(O)CN2CCCCC2)CCN1 (stereo unspecified)	–
COCc1ccc2c(c1)c(OC(C)(C)C(=O)N1CCOCC1)nn2Cc1cccnc1	–
SMILES	Pf Dd2 growth
CCOc1ccc(C(=O)N[C@H](c2ccc(OC)c(F)c2)C2CC(O)C2)o1 (stereo partly specified)	–
COc1ccc(C(=O)N2CCC(c3nc4ccccc4s3)CC2)cc1Cl	–
COc1ccc(C(=O)NCCn2cccc2-c2nc(-c3ccccc3)no2)cc1	–
COc1cc(C(=O)N2CCN(CCc3ccccn3)CC2)cc(OC)c1OC	2.82µM
COc1ccc(-c2cc(C[C@H]3CNCC[C@H]3CC(=O)N3CCN(C)CC3)no2)cc1	–
O=C(NCCc1cccs1)C1CCCN(c2cnn(Cc3ccccc3)c(=O)c2)C1 (stereo unspecified)	–
COCCNc1nc2cc(C(=O)N3CC[C@H]4CNC[C@H]43)ccc2n1C	–
O=C(Cc1cccc(Cl)c1)N1CCn2c(nnc2-c2ccccc2)C1	–
COc1ccc2nc(C[C@@H]3C[C@@H](C(C)C)[C@H](CNC(=O)CC4(CC(=O)O)CCCC4)C=C3C)[nH]c2c1	–
Cn1c(CNC(=O)CCc2ccnc(N3CCCC3)c2)nc2ccccc21	–
CC(=O)N1CCc2nc(-c3ccc(Cl)cc3)nc(-c3ccccc3)c2C1	–
COc1cccc(CC(=O)N2CCCC(CN3CCCC3)CC2)c1 (stereo unspecified)	1µM
COc1ccc(CC(=O)N2CC(C(=O)NCCc3ccncc3)C3(CCOCC3)C2)cc1 (stereo unspecified)	–
COc1ccc(-c2nn(C)c3sc(C(=O)N4CCN(c5cccc(Cl)c5)CC4)cc23)cc1OC	–
COc1ccc(NC(=O)c2nn(C)c3c2CSc2ccc(C)cc2-3)cc1OC	–

High-throughput results: PubChem, National Center for Advancing Translational Sciences (NCATS)
